The values that follow come from ChEMBL document CHEMBL2218924, “A broad activity screen in support of a chemogenomic map for kinase signalling research and drug discovery” (Biochem J, 2013).

In test [1] the target is T1, Serine/threonine-protein kinase 3 (Homo sapiens) (UniProt Q13188).
T1 sequence (whole entry): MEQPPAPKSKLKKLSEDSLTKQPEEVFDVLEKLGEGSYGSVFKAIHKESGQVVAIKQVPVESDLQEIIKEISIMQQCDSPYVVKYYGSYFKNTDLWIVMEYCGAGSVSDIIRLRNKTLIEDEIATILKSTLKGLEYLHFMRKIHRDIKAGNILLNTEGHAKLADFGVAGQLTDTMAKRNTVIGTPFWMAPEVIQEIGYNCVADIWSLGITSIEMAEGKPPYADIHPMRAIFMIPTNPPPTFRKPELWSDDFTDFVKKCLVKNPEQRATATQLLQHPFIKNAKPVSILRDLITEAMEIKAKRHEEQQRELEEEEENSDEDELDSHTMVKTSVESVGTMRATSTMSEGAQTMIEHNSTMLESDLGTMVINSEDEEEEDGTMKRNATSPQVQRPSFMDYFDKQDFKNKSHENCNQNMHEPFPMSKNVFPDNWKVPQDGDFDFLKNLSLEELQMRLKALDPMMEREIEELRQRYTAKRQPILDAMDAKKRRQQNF
As to conditions: at 1 µM.

In test [2] the target is T1, Serine/threonine-protein kinase 3 (Homo sapiens). As to conditions: at 10 µM.
In test [3] the target is Serine/threonine-protein kinase 24 (Homo sapiens) (UniProt Q9Y6E0). As to conditions: at 1 µM.
Sequence of Serine/threonine-protein kinase 24 (Homo sapiens) (Q9Y6E0 whole entry, looked up): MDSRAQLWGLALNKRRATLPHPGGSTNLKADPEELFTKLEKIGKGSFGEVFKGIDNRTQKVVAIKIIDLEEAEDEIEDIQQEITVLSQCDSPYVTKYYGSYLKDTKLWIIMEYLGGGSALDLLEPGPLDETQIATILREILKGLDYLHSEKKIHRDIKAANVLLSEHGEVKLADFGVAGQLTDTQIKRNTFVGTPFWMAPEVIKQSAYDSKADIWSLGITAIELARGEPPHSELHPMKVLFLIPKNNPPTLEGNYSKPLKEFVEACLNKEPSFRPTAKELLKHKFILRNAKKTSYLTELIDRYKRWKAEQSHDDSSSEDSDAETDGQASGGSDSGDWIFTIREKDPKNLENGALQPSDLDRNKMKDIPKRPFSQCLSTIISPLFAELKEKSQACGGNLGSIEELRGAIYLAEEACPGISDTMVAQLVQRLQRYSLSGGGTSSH
Test [4] has the same target. The note with it: at 10 µM.
Test [5] addresses T2, Tyrosine-protein kinase Mer (Homo sapiens) (UniProt Q12866).
T2 sequence (whole entry): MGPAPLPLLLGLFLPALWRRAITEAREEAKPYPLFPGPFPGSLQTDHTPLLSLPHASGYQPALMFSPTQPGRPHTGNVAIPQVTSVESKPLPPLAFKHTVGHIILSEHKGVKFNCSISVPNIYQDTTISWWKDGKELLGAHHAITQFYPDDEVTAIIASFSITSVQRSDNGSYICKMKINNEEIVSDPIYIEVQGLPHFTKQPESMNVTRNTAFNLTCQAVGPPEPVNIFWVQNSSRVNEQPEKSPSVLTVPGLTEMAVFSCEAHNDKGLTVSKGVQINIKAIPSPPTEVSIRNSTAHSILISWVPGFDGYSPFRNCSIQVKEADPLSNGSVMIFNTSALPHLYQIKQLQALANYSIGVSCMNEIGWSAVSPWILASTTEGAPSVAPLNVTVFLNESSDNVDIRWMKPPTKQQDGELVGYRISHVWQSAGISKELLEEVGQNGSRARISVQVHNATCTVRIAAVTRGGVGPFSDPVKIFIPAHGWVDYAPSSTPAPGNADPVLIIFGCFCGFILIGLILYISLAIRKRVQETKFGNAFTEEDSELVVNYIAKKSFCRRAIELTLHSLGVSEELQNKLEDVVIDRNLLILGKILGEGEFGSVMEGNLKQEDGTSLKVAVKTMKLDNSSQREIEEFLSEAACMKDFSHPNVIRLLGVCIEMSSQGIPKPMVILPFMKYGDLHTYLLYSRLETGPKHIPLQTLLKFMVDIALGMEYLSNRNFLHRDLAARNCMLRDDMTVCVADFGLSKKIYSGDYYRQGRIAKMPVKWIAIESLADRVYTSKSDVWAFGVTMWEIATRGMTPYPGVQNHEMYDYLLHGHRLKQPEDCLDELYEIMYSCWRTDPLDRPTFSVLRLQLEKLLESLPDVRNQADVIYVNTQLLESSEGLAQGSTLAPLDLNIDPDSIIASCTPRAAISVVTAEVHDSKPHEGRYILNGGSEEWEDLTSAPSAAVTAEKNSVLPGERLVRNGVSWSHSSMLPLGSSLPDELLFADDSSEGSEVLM
The note with it: at 1 µM.

Test [6] addresses T2, Tyrosine-protein kinase Mer (Homo sapiens). The note with it: at 10 µM.
The target in test [7] is Hepatocyte growth factor receptor (Homo sapiens) (UniProt P08581). The note with it: at 1 µM.
Sequence of Hepatocyte growth factor receptor (Homo sapiens) (P08581 whole entry): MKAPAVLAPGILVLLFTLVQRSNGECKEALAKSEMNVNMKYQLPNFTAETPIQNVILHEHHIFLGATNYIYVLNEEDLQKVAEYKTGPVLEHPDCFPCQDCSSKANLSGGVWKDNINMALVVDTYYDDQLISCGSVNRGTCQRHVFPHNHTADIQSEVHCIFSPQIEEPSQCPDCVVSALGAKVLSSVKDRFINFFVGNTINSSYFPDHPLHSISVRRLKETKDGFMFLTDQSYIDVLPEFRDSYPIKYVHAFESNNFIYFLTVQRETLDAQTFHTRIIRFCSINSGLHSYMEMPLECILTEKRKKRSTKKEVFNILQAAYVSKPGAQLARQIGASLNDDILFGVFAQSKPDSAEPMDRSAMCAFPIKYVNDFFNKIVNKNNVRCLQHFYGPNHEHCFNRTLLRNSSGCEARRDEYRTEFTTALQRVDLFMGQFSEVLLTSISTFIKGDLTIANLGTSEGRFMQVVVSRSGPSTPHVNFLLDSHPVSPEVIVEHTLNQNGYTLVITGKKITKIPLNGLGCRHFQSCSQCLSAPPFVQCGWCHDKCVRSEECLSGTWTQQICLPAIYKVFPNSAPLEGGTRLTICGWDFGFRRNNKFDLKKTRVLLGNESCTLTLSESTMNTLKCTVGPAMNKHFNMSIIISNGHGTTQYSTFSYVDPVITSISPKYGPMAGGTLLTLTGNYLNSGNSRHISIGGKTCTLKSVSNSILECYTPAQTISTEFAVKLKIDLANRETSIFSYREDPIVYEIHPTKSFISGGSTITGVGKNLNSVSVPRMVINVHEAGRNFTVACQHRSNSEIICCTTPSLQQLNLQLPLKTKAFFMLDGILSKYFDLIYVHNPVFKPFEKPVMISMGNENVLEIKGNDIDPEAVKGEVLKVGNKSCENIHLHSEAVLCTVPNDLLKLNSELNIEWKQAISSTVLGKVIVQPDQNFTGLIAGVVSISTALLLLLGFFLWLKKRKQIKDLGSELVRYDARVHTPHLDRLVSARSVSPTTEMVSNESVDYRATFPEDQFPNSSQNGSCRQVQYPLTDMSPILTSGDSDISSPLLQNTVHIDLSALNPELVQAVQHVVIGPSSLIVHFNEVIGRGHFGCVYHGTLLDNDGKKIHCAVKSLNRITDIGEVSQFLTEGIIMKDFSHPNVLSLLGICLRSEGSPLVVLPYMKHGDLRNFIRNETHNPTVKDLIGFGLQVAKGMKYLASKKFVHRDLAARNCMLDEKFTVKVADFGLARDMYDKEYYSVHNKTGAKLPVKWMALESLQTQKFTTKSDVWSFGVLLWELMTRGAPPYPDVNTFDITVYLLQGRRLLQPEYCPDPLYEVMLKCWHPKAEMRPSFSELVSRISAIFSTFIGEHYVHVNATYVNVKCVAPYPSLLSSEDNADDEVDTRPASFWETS
Test [8] has the same target. As to conditions: at 10 µM.
Test [9] concerns the target MAP kinase-interacting serine/threonine-protein kinase 2 (Homo sapiens) (UniProt Q9HBH9). The note with it: at 1 µM.
Test [10] shares this target. As to conditions: at 10 µM.

Sequence of MAP kinase-interacting serine/threonine-protein kinase 2 (Homo sapiens) (Q9HBH9 whole entry, looked up): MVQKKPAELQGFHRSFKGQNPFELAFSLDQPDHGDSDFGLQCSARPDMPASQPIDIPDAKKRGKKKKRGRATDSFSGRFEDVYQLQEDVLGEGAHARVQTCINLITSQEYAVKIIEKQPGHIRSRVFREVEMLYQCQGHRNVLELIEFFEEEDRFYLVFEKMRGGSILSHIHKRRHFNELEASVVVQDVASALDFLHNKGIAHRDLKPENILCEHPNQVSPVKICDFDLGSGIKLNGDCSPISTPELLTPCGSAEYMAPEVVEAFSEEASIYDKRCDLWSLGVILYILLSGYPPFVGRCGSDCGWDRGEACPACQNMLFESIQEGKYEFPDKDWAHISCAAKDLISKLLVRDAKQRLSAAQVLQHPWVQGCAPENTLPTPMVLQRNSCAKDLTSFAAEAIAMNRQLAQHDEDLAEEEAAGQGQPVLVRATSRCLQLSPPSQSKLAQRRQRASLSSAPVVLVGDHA

Take `C[C@@H](N)[C@H]1CC[C@H](C(=O)Nc2ccncc2)CC1`: the residual activity (commonly the signal under treatment as a percentage of the control signal) was 111% in test [1]; 105% in [2]; 98% in [3]; 92% in [4]; 93% in test [5]; 101% in test [6]. Moreover, the residual activity stood at 132% in [7], 131% in test [8], 106% in test [9] and 77% in [10].

As for `Cn1cnc2cc3c(Nc4cccc(Br)c4)ncnc3cc21`, the residual activity in [1] came out at 98%; in test [2] it was 92%; in [3], 78%; in test [4] it was 80%; in test [5] it was 79%; in test [6], 58%. Besides, the residual activity in test [7] was 85%; in [8], 68%; in test [9] it was 26%; in test [10], 13%.

Take `COc1ccc(OC)c2c(=S)c3ccccc3[nH]c12`: the residual activity in [1] is 96%; in [2], 93%; in [3], 80%; in test [4], 85%; in [5], 99%; in test [6], 85%. For the same compound, the residual activity is 118% in test [7], 119% in test [8], 97% in [9] and 77% in test [10].

In the case of `CCOc1cc2ncnc(Nc3cccc(Br)c3)c2cc1OCC`, the residual activity in test [1] was 103%; in [2], 71%; in test [3], 61%; in [4], 47%; in test [5], 84%; in test [6], 31%. Further, the residual activity is 58% in [7], 33% in test [8], 21% in test [9] and 7% in test [10].

Turning to `CC(C)n1cnc2/c(=N/c3cccc(Cl)c3)nc(NCCO)[nH]c21`, the residual activity came out at 71% in test [1]; 36% in [2]; 62% in test [3]; 29% in test [4]; 54% in test [5]; 10% in test [6]. Besides, the residual activity in test [7] stood at 87%; in test [8] it was 47%; in test [9], 95%; in test [10], 77%.

In the case of `O=c1c2ccccc2[nH]c(=S)n1CCN1CCC(=C(c2ccc(F)cc2)c2ccc(F)cc2)CC1`, the residual activity amounted to 120% in test [1]; 93% in [2]; 71% in test [3]; 69% in test [4]; 106% in test [5]; 88% in test [6]. Also, the residual activity amounted to 136% in test [7], 89% in [8], 112% in test [9] and 103% in test [10].

As for `O=C1c2ccccc2-[n+]2ccc3c([nH]c4ccccc43)c21`, the residual activity was determined as 101% in [1]; 100% in test [2]; 71% in test [3]; 70% in [4]; 95% in [5]; 97% in [6]. Also, the residual activity in test [7] was 112%; in test [8] it was 86%; in test [9] it was 55%; in [10], 42%.

For `COc1ccc(C(=O)Nc2sc3c(c2C(N)=O)CCCC3)cc1OC`, the residual activity turned out to be 105% in test [1]; 91% in [2]; 68% in test [3]; 65% in test [4]; 107% in test [5]; 86% in test [6]. The residual activity was 120% in test [7], 110% in test [8], 99% in test [9] and 82% in test [10].

Regarding `N#C/C(=C(\N)Sc1ccc(N)cc1)c1ccccc1C(F)(F)F`, the residual activity in test [1] is 76%; in test [2], 80%; in [3], 70%; in test [4] it was 62%; in test [5], 94%; in test [6], 94%. Further, the residual activity is 98% in [7], 90% in [8], 102% in test [9] and 106% in test [10].

In the case of `O=c1cc(-c2cccc3c2Sc2ccccc2S3)oc(N2CCOCC2)c1`, the residual activity stood at 92% in test [1]; 93% in [2]; 98% in [3]; 81% in test [4]; 99% in test [5]; 89% in test [6]. The residual activity was determined as 106% in test [7], 120% in [8], 100% in [9] and 94% in [10].

Turning to `Oc1ccc(-c2nc(-c3ccc(F)cc3)c(-c3ccncc3)[nH]2)cc1`, the residual activity in test [1] was determined as 108%; in test [2], 90%; in [3], 93%; in [4], 77%; in test [5], 110%; in test [6], 96%. The residual activity stood at 117% in test [7], 37% in test [8], 117% in test [9] and 94% in test [10].

In the case of `O=C1NC(=O)c2c1c1c3ccccc3[nH]c1c1[nH]c3cc(Br)ccc3c21`, the residual activity in test [1] was found to be 89%; in test [2] it was 62%; in test [3], 92%; in [4], 80%; in [5], 87%; in test [6], 68%. Also, the residual activity came to 120% in [7], 116% in test [8], 48% in test [9] and 41% in test [10].

As for `Nc1ccc2ncnc(NCCc3ccc(Oc4ccccc4)cc3)c2c1`, the residual activity in [1] amounted to 100%; in test [2], 72%; in test [3], 99%; in [4], 72%; in test [5] it was 95%; in [6], 62%. In addition, the residual activity in [7] amounted to 124%; in test [8], 80%; in test [9], 105%; in [10] it was 74%.

Consider `CCN(CC)CCCCN1c2ccccc2Oc2ccc(Cl)cc21`, for which the residual activity in [1] is 118%; in [2], 112%; in test [3] it was 85%; in test [4], 99%; in test [5], 110%; in test [6] it was 62%. The residual activity in [7] was found to be 128%; in [8] it was 108%; in test [9], 107%; in test [10], 84%.

Turning to `CC#CC(=O)Nc1cc2c(Nc3ccc(F)c(Cl)c3)ncnc2cn1`, the residual activity in test [1] came out at 103%; in test [2], 94%; in test [3], 71%; in test [4], 75%; in test [5], 107%; in [6], 94%. For the same compound, the residual activity was 111% in test [7], 84% in test [8], 101% in [9] and 90% in test [10].

Consider `COc1cc2ncnc(Nc3ccc(O)c(Br)c3)c2cc1OC`, for which the residual activity in [1] turned out to be 97%; in test [2] it was 70%; in test [3] it was 54%; in [4] it was 43%; in test [5], 69%; in test [6], 16%. The residual activity in [7] was determined as 86%; in test [8], 72%; in test [9], 10%; in [10], 6%.
